{"source": "ChEMBL document CHEMBL2218924", "about": "“A broad activity screen in support of a chemogenomic map for kinase signalling research and drug discovery” (Biochem J, 2013)", "data": [{"molecular_target": "Glycogen synthase kinase-3 alpha (Homo sapiens) (UniProt P49840)", "sequence (P49840 2-483 limits assumed)": "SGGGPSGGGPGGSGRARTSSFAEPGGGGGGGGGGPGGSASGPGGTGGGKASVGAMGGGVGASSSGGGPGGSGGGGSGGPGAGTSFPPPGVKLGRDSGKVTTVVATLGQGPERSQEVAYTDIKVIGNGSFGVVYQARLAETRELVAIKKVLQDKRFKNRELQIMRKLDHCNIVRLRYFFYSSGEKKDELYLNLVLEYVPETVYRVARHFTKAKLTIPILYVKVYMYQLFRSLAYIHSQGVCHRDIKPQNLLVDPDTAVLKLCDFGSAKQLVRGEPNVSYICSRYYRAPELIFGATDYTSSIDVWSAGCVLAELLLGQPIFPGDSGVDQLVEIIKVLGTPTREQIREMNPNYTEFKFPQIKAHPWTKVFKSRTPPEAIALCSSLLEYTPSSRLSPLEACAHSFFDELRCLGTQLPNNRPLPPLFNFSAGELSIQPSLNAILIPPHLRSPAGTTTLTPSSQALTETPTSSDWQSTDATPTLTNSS", "conditions": "at 10 µM", "units": {"residual activity": "%"}, "values": [{"smiles": "COc1ccc2c(c1)c(C1=C(c3c[nH]c4ccccc34)C(=O)NC1=O)cn2CCCN(C)C", "residual activity": -1}, {"smiles": "COc1cc2nccc(Oc3ccc(NC(=S)NC(=O)c4ccccc4C)cc3)c2cc1OC", "residual activity": 147}, {"smiles": "CC(C)(C)n1nc(Cc2cccc3ccccc23)c2c(N)ncnc21", "residual activity": 130}, {"smiles": "O=C(NC(NC(=S)Nc1ccc(F)c([N+](=O)[O-])c1)C(Cl)(Cl)Cl)C(c1ccccc1)c1ccccc1", "note": "(stereo not given)", "residual activity": 89}, {"smiles": "Nc1ncnc2c1cnn2-c1ccccc1", "residual activity": 140}, {"smiles": "O=C1NC(=O)C(c2c[nH]c3ccccc23)=C1c1c[nH]c2ccccc12", "residual activity": 4}, {"smiles": "O=C1NC(=O)c2c1c1c3ccccc3[nH]c1n1cncc21", "residual activity": 4}, {"smiles": "CCCCc1c(-c2ccc(OC)cc2)[nH]c2nccnc12", "residual activity": 41}, {"smiles": "COc1cc2c(cc1OC)-c1n[nH]c(Nc3cccc(F)c3)c1C2", "residual activity": 108}, {"smiles": "Nc1ncnc2c1c(-c1ccc(Oc3ccccc3)cc1)cn2C1CCCC1", "residual activity": 112}, {"smiles": "O=c1cc(N2CCOCC2)oc2c1ccc1ccccc12", "residual activity": 80}, {"smiles": "CCCC(=O)Oc1ccc2[nH]c(C(=O)c3cc4ccccc4[nH]3)cc2c1", "residual activity": 125}, {"smiles": "O=C1NC(=O)C(c2cn(CCCn3ccnc3)c3ccccc23)=C1Nc1ccccc1", "residual activity": 1}, {"smiles": "O=C(c1cc2cc(O)ccc2[nH]1)c1cc2cc(O)ccc2[nH]1", "residual activity": 26}, {"smiles": "CN(C)S(=O)(=O)c1ccc2c(c1)/C(=C/c1cc3c([nH]1)CCCC3)C(=O)N2", "residual activity": 94}, {"smiles": "Oc1cccc(-c2nc(N3CCOCC3)c3oc4ncccc4c3n2)c1", "residual activity": 127}, {"smiles": "O=C(CCCc1ccc(-c2ccccc2F)cc1)Nc1ccc(O)cc1", "residual activity": 84}, {"smiles": "NC(=O)Nc1sc(-c2ccc(F)cc2)cc1C(N)=O", "residual activity": 29}, {"smiles": "Cc1cc(C)c(/C=C2\\C(=O)Nc3ccccc32)[nH]1", "residual activity": 124}, {"smiles": "O=C(c1ccccc1)c1ccc(N2CCOCC2)cc1O", "residual activity": 121}, {"smiles": "O=C(O)/C=C/c1cc(Br)c(Br)c(Br)c1Br", "residual activity": 51}, {"smiles": "O=C(Nc1nc2ccccc2n1CCN1CCOCC1)c1cccc([N+](=O)[O-])c1", "residual activity": 116}, {"smiles": "CCCCc1c(-c2ccc(O)cc2)[nH]c2nccnc12", "residual activity": 20}, {"smiles": "O=C1Nc2ccc(Cl)cc2/C1=C/c1cc(Cl)c(O)c(Cl)c1", "residual activity": 30}, {"smiles": "CC(C)[C@H](CO)Nc1nc(Nc2cc(N)cc(Cl)c2)c2ncn(C(C)C)c2n1", "residual activity": 28}, {"smiles": "Cn1c2ccccc2c2c3c(c4c5ccccc5n(CCC#N)c4c21)CNC3=O", "residual activity": 19}, {"smiles": "CC(C)c1nn(-c2c(Cl)cccc2Cl)c2nc(Cc3ccc(OCCO)cc3)[nH]c(=O)c12", "residual activity": 13}, {"smiles": "Nc1nc(Nc2ccc(S(N)(=O)=O)cc2)nn1C(=O)c1c(F)cccc1F", "residual activity": 4}]}, {"molecular_target": "Glycogen synthase kinase-3 beta (Homo sapiens) (UniProt P49841)", "sequence (P49841 whole entry, looked up)": "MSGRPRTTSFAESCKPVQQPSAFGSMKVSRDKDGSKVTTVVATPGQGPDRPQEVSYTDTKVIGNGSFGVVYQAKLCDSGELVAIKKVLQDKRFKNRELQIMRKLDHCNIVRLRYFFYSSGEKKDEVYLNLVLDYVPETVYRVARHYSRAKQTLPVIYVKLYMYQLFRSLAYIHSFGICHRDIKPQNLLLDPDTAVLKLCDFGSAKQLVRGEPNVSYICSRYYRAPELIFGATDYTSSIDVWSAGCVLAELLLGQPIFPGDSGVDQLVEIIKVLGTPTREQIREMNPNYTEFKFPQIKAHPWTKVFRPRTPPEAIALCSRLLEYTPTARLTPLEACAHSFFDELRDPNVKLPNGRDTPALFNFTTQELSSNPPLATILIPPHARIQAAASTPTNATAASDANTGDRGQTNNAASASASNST", "conditions": "at 1 µM", "units": {"residual activity": "%"}, "values": [{"smiles": "COc1ccc2c(c1)c(C1=C(c3c[nH]c4ccccc34)C(=O)NC1=O)cn2CCCN(C)C", "residual activity": 30}, {"smiles": "COc1cc2nccc(Oc3ccc(NC(=S)NC(=O)c4ccccc4C)cc3)c2cc1OC", "residual activity": 86}, {"smiles": "CC(C)(C)n1nc(Cc2cccc3ccccc23)c2c(N)ncnc21", "residual activity": 103}, {"smiles": "Nc1ncnc2c1cnn2-c1ccccc1", "residual activity": 84}, {"smiles": "O=C1NC(=O)C(c2c[nH]c3ccccc23)=C1c1c[nH]c2ccccc12", "residual activity": 31}, {"smiles": "O=C1NC(=O)c2c1c1c3ccccc3[nH]c1n1cncc21", "residual activity": 26}, {"smiles": "CCCCc1c(-c2ccc(OC)cc2)[nH]c2nccnc12", "residual activity": 52}, {"smiles": "Nc1ncnc2c1c(-c1ccc(Oc3ccccc3)cc1)cn2C1CCCC1", "residual activity": 88}, {"smiles": "O=C1Nc2ccccc2/C1=C\\c1c(Cl)[nH]c2ccccc12", "residual activity": 141}, {"smiles": "O=c1cc(N2CCOCC2)oc2c1ccc1ccccc12", "residual activity": 101}, {"smiles": "CCCC(=O)Oc1ccc2[nH]c(C(=O)c3cc4ccccc4[nH]3)cc2c1", "residual activity": 99}, {"smiles": "O=C1NC(=O)C(c2cn(CCCn3ccnc3)c3ccccc23)=C1Nc1ccccc1", "residual activity": 14}, {"smiles": "O=C(c1cc2cc(O)ccc2[nH]1)c1cc2cc(O)ccc2[nH]1", "residual activity": 59}, {"smiles": "CN(C)S(=O)(=O)c1ccc2c(c1)/C(=C/c1cc3c([nH]1)CCCC3)C(=O)N2", "residual activity": 112}, {"smiles": "O=C(CCCc1ccc(-c2ccccc2F)cc1)Nc1ccc(O)cc1", "residual activity": 102}, {"smiles": "O=C(c1ccccc1)c1ccc(N2CCOCC2)cc1O", "residual activity": 96}, {"smiles": "O=C(O)/C=C/c1cc(Br)c(Br)c(Br)c1Br", "residual activity": 125}, {"smiles": "CCCCc1c(-c2ccc(O)cc2)[nH]c2nccnc12", "residual activity": 79}, {"smiles": "O=c1cc(N2CCNCC2)oc2c(-c3ccccc3)cccc12", "residual activity": 78}, {"smiles": "O=C1Nc2ccc(Cl)cc2/C1=C/c1cc(Cl)c(O)c(Cl)c1", "residual activity": 84}, {"smiles": "O=C1C(Cl)=C(N2C(=O)CCC2=O)C(=O)c2ccccc21", "residual activity": 120}, {"smiles": "Cn1c2ccccc2c2c3c(c4c5ccccc5n(CCC#N)c4c21)CNC3=O", "residual activity": 15}, {"smiles": "CC(C)c1nn(-c2c(Cl)cccc2Cl)c2nc(Cc3ccc(OCCO)cc3)[nH]c(=O)c12", "residual activity": 51}, {"smiles": "Nc1nc(Nc2ccc(S(N)(=O)=O)cc2)nn1C(=O)c1c(F)cccc1F", "residual activity": 23}]}, {"molecular_target": "Glycogen synthase kinase-3 beta (Homo sapiens) (UniProt P49841)", "conditions": "at 10 µM", "units": {"residual activity": "%"}, "values": [{"smiles": "COc1ccc2c(c1)c(C1=C(c3c[nH]c4ccccc34)C(=O)NC1=O)cn2CCCN(C)C", "residual activity": 4}, {"smiles": "COc1cc2nccc(Oc3ccc(NC(=S)NC(=O)c4ccccc4C)cc3)c2cc1OC", "residual activity": 99}, {"smiles": "CC(C)(C)n1nc(Cc2cccc3ccccc23)c2c(N)ncnc21", "residual activity": 65}, {"smiles": "O=C1NC(=O)C(c2c[nH]c3ccccc23)=C1c1c[nH]c2ccccc12", "residual activity": 6}, {"smiles": "O=C1NC(=O)c2c1c1c3ccccc3[nH]c1n1cncc21", "residual activity": 29}, {"smiles": "CCCCc1c(-c2ccc(OC)cc2)[nH]c2nccnc12", "residual activity": 71}, {"smiles": "COc1cc2c(cc1OC)-c1n[nH]c(Nc3cccc(F)c3)c1C2", "residual activity": 75}, {"smiles": "O=C1Nc2ccccc2/C1=C\\c1c(Cl)[nH]c2ccccc12", "residual activity": 80}, {"smiles": "O=c1cc(N2CCOCC2)oc2c1ccc1ccccc12", "residual activity": 73}, {"smiles": "CCCC(=O)Oc1ccc2[nH]c(C(=O)c3cc4ccccc4[nH]3)cc2c1", "residual activity": 95}, {"smiles": "O=C1NC(=O)C(c2cn(CCCn3ccnc3)c3ccccc23)=C1Nc1ccccc1", "residual activity": 3}, {"smiles": "O=C(c1cc2cc(O)ccc2[nH]1)c1cc2cc(O)ccc2[nH]1", "residual activity": 20}, {"smiles": "CN(C)S(=O)(=O)c1ccc2c(c1)/C(=C/c1cc3c([nH]1)CCCC3)C(=O)N2", "residual activity": 94}, {"smiles": "O=C(CCCc1ccc(-c2ccccc2F)cc1)Nc1ccc(O)cc1", "residual activity": 79}, {"smiles": "O=C(c1ccccc1)c1ccc(N2CCOCC2)cc1O", "residual activity": 87}, {"smiles": "O=C(O)/C=C/c1cc(Br)c(Br)c(Br)c1Br", "residual activity": 106}, {"smiles": "CCCCc1c(-c2ccc(O)cc2)[nH]c2nccnc12", "residual activity": 73}, {"smiles": "O=c1cc(N2CCNCC2)oc2c(-c3ccccc3)cccc12", "residual activity": 84}, {"smiles": "O=C1Nc2ccc(Cl)cc2/C1=C/c1cc(Cl)c(O)c(Cl)c1", "residual activity": 44}, {"smiles": "O=C1C(Cl)=C(N2C(=O)CCC2=O)C(=O)c2ccccc21", "residual activity": 93}, {"smiles": "Cn1c2ccccc2c2c3c(c4c5ccccc5n(CCC#N)c4c21)CNC3=O", "residual activity": 26}, {"smiles": "CC(C)c1nn(-c2c(Cl)cccc2Cl)c2nc(Cc3ccc(OCCO)cc3)[nH]c(=O)c12", "residual activity": 45}, {"smiles": "Nc1nc(Nc2ccc(S(N)(=O)=O)cc2)nn1C(=O)c1c(F)cccc1F", "residual activity": 3}]}]}
